# Results reported in PubChem BioAssay AID1508601 (ICCB-Longwood Screening Facility, Harvard Medical School, 2020).
# “And” between values parts separate entries of the source, which are not always exact repeats. Equal entries are not always repeated. In all, about 5,700 compounds went through this assay and about 85 (1%) were called active. Cut-off read from the data, not from the text of the source: active = p53-positive nuclei above about 36% (passing the limit was not always enough); inactive = the rest. The sample as a whole holds a higher share of actives than the screen did.
# Legend:
# [1] = p53 stabilisation in HPV-positive human cells, imaging, p53-positive nuclei imaging, 24 h, 48 h (AID 1508601); conditions: 24/48 h
# [2] = target: Cellular tumor antigen p53 (Homo sapiens) (UniProt P04637); test: as above; conditions: 24/48 h, stronger effect = higher value
# Cellular tumor antigen p53 (Homo sapiens), sequence (P04637 whole entry, looked up): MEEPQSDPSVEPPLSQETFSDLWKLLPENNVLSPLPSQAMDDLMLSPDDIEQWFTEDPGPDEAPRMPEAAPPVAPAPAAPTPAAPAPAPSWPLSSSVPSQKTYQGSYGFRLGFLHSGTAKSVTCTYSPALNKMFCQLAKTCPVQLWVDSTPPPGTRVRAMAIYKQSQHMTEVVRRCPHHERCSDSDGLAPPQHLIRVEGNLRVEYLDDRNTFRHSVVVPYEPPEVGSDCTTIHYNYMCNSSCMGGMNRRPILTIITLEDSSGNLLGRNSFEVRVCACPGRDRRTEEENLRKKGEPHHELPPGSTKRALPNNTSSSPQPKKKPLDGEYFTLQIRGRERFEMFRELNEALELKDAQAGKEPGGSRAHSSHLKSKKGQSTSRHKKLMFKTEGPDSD
# [3] = measured here: cell number at 24 h, Library stock concentration: 80 uM
# [4] = measured here: cell number at 24 h, Library stock concentration: 400 uM
# [5] = measured here: cell number at 24 h, Library stock concentration: 2 mM
# [6] = measured here: cell number at 24 h, Library stock concentration: 10 mM
# [7] = measured here: cell number at 48 h, Library stock concentration: 80 uM
# [8] = measured here: cell number at 48 h, Library stock concentration: 400 uM
# [9] = measured here: cell number at 48 h, Library stock concentration: 2 mM
# [10] = measured here: cell number at 48 h, Library stock concentration: 10 mM
# [11] = Library stock concentration: 80 uM
# [12] = Library stock concentration: 400 uM
# [13] = Library stock concentration: 2 mM
# [14] = Library stock concentration: 10 mM
# [15] = measured here: p53 positive nuclei at 24 h, Library stock concentration: 80 uM
# [16] = measured here: p53 positive nuclei at 24 h, Library stock concentration: 400 uM
# [17] = measured here: p53 positive nuclei at 24 h, Library stock concentration: 2 mM
# [18] = measured here: p53 positive nuclei at 24 h, Library stock concentration: 10 mM
# [19] = measured here: cell number at 24 h, Library stock concentration: 3.33 mM
# [20] = measured here: cell number at 48 h, Library stock concentration: 3.33 mM
# [21] = Library stock concentration: 3.33 mM
# [22] = measured here: p53 positive nuclei at 24 h, Library stock concentration: 3.33 mM
# [23] = measured here: cell number at 24 h, Library stock concentration: 46 uM
# [24] = measured here: cell number at 24 h, Library stock concentration: 278 uM
# [25] = measured here: cell number at 24 h, Library stock concentration: 1.67 mM
# [26] = measured here: cell number at 48 h, Library stock concentration: 46 uM
# [27] = measured here: cell number at 48 h, Library stock concentration: 278 uM
# [28] = measured here: cell number at 48 h, Library stock concentration: 1.67 mM
# [29] = Library stock concentration: 46 uM
# [30] = Library stock concentration: 278 uM
# [31] = Library stock concentration: 1.67 mM
# [32] = measured here: p53 positive nuclei at 24 h, Library stock concentration: 46 uM
# [33] = measured here: p53 positive nuclei at 24 h, Library stock concentration: 278 uM
# [34] = measured here: p53 positive nuclei at 24 h, Library stock concentration: 1.67 mM
structure (smiles),measurement,setting,value
CC(=O)NC(CC(C)C)C(=O)NC(CC(C)C)C(=O)NC(C=O)CCCN=C(N)N (centres undefined),"nuclei count, normalised",[1]; [3],88.7%
same,"nuclei count, normalised",[1]; [4],87.3%
same,"nuclei count, normalised",[1]; [5],62.5%
same,"nuclei count, normalised",[1]; [6],67.4%
same,"nuclei count, normalised",[1]; [7],91.5%
same,"nuclei count, normalised",[1]; [8],90.5%
same,"nuclei count, normalised",[1]; [9],69%
same,"nuclei count, normalised",[1]; [10],72.9%
same,"p53-positive nuclei, normalised",[2]; [11],0.011% (inactive)
same,"p53-positive nuclei, normalised",[2]; [12],-0.0354% (inactive)
same,"p53-positive nuclei, normalised",[2]; [13],-0.0908% (inactive)
same,"p53-positive nuclei, normalised",[2]; [14],-0.0909% (inactive)
same,"p53-positive nuclei, normalised",[2]; [15],-0.0474%
same,"p53-positive nuclei, normalised",[2]; [16],-0.0442%
same,"p53-positive nuclei, normalised",[2]; [17],0.0943%
same,"p53-positive nuclei, normalised",[2]; [18],-0.12%
C=CC(=O)N1CCc2ccc(-n3c(=O)ccc4cnc5ccc(-c6cnn(C)c6)cc5c43)cc21,"nuclei count, normalised",[1]; [3],107%
same,"nuclei count, normalised",[1]; [4],102%
same,"nuclei count, normalised",[1]; [5],74.7%
same,"nuclei count, normalised",[1]; [6],48.5%
same,"nuclei count, normalised",[1]; [7],108%
same,"nuclei count, normalised",[1]; [8],102%
same,"nuclei count, normalised",[1]; [9],84.2%
same,"nuclei count, normalised",[1]; [10],37.4%
same,"p53-positive nuclei, normalised",[2]; [11],-0.0335% (inactive)
same,"p53-positive nuclei, normalised",[2]; [12],-0.203% (inactive)
same,"p53-positive nuclei, normalised",[2]; [13],-0.00288% (inactive)
same,"p53-positive nuclei, normalised",[2]; [14],0.846% (inactive)
same,"p53-positive nuclei, normalised",[2]; [15],-0.0563%
same,"p53-positive nuclei, normalised",[2]; [16],-0.129%
same,"p53-positive nuclei, normalised",[2]; [17],-0.129%
same,"p53-positive nuclei, normalised",[2]; [18],0.0284%
CS(=O)(=O)c1ccc(C(CC2CCCC2)C(=O)Nc2nccs2)cc1 (centres undefined),"nuclei count, normalised",[1]; [3],117%
same,"nuclei count, normalised",[1]; [4],108%
same,"nuclei count, normalised",[1]; [5],110%
same,"nuclei count, normalised",[1]; [6],109%
same,"nuclei count, normalised",[1]; [7],110%
same,"nuclei count, normalised",[1]; [8],104%
same,"nuclei count, normalised",[1]; [9],100%
same,"nuclei count, normalised",[1]; [10],106%
same,"p53-positive nuclei, normalised",[2]; [11],0.258% (inactive)
same,"p53-positive nuclei, normalised",[2]; [12],0.124% (inactive)
same,"p53-positive nuclei, normalised",[2]; [13],0.01% (inactive)
same,"p53-positive nuclei, normalised",[2]; [14],-0.00666% (inactive)
same,"p53-positive nuclei, normalised",[2]; [15],-0.031%
same,"p53-positive nuclei, normalised",[2]; [16],-0.122%
same,"p53-positive nuclei, normalised",[2]; [17],0.0254%
same,"p53-positive nuclei, normalised",[2]; [18],-0.0737%
O=C(NN=Cc1ccc(O)c(O)c1)c1cc2ccccc2cc1O,"nuclei count, normalised",[1]; [19],108%
same,"nuclei count, normalised",[1]; [20],99.5%
same,"p53-positive nuclei, normalised",[2]; [21],0.0529% (inactive)
same,"p53-positive nuclei, normalised",[2]; [22],-0.25%
CCOC(=O)NC1CCC2C(C1)CC1C(=O)OC(C)C1C2C=Cc1ccc(-c2cccc(F)c2)cn1 (centres undefined),"nuclei count, normalised",[1]; [23],115%
same,"nuclei count, normalised",[1]; [24],108%
same,"nuclei count, normalised",[1]; [25],101%
same,"nuclei count, normalised",[1]; [6],105%
same,"nuclei count, normalised",[1]; [26],117%
same,"nuclei count, normalised",[1]; [27],109%
same,"nuclei count, normalised",[1]; [28],107%
same,"nuclei count, normalised",[1]; [10],107%
same,"p53-positive nuclei, normalised",[2]; [29],-0.0807% (inactive)
same,"p53-positive nuclei, normalised",[2]; [30],-0.17% (inactive)
same,"p53-positive nuclei, normalised",[2]; [31],0.0724% (inactive)
same,"p53-positive nuclei, normalised",[2]; [14],-0.166% (inactive)
same,"p53-positive nuclei, normalised",[2]; [32],-0.0891%
same,"p53-positive nuclei, normalised",[2]; [33],-0.151%
same,"p53-positive nuclei, normalised",[2]; [34],-0.079%
same,"p53-positive nuclei, normalised",[2]; [18],0.188%
Nc1ccccc1NC(=O)c1ccc(CNC(=O)OCc2cccnc2)cc1,"nuclei count, normalised",[1]; [23],96%
same,"nuclei count, normalised",[1]; [3],114%
same,"nuclei count, normalised",[1]; [24],104%
same,"nuclei count, normalised",[1]; [4],118%
same,"nuclei count, normalised",[1]; [25],107%
same,"nuclei count, normalised",[1]; [5],124%
same,"nuclei count, normalised",[1]; [19],104%
same,"nuclei count, normalised",[1]; [6],90.8% and 96%
same,"nuclei count, normalised","[1]; measured here: cell number at 24 h, concentration not given here",107%
same,"nuclei count, normalised",[1]; [26],96.3%
same,"nuclei count, normalised",[1]; [7],103%
same,"nuclei count, normalised",[1]; [27],103%
same,"nuclei count, normalised",[1]; [8],100%
same,"nuclei count, normalised",[1]; [28],95.3%
same,"nuclei count, normalised",[1]; [9],101%
same,"nuclei count, normalised",[1]; [20],88.9%
same,"nuclei count, normalised",[1]; [10],58% and 57.5%
same,"nuclei count, normalised","[1]; measured here: cell number at 48 h, concentration not given here",103%
same,"p53-positive nuclei, normalised",[2]; [29],-0.0533% (inactive)
same,"p53-positive nuclei, normalised",[2]; [11],-0.489% (inactive)
same,"p53-positive nuclei, normalised",[2]; [30],-0.145% (inactive)
same,"p53-positive nuclei, normalised",[2]; [12],-0.1% (inactive)
same,"p53-positive nuclei, normalised",[2]; [31],3.54% (inactive)
same,"p53-positive nuclei, normalised",[2]; [13],0.00969% (inactive)
same,"p53-positive nuclei, normalised",[2]; [21],0.482% (inactive)
same,"p53-positive nuclei, normalised",[2]; [14],17.1% (inactive) and 14.2% (inactive)
same,"p53-positive nuclei, normalised",[2]; concentration not given here,0.78% (inactive)
same,"p53-positive nuclei, normalised",[2]; [32],0.084%
same,"p53-positive nuclei, normalised",[2]; [15],-0.0702%
same,"p53-positive nuclei, normalised",[2]; [33],-0.207%
same,"p53-positive nuclei, normalised",[2]; [16],0.0634%
same,"p53-positive nuclei, normalised",[2]; [34],5.23%
same,"p53-positive nuclei, normalised",[2]; [17],0.00201%
same,"p53-positive nuclei, normalised",[2]; [22],0.899%
same,"p53-positive nuclei, normalised",[2]; [18],34.2% and 14.9%
same,"p53-positive nuclei, normalised","[2]; measured here: p53 positive nuclei at 24 h, concentration not given here",0.224%
Nc1ccccc1NC(=O)c1ccc(CNc2nccc(-c3cccnc3)n2)cc1,"nuclei count, normalised",[1]; [3],128%
same,"nuclei count, normalised",[1]; [4],124%
same,"nuclei count, normalised",[1]; [5],125%
same,"nuclei count, normalised",[1]; [19],42.1%
same,"nuclei count, normalised",[1]; [6],49.9%
same,"nuclei count, normalised",[1]; [7],109%
same,"nuclei count, normalised",[1]; [8],107%
same,"nuclei count, normalised",[1]; [9],98.1%
same,"nuclei count, normalised",[1]; [20],30.1%
same,"nuclei count, normalised",[1]; [10],29.3%
same,"p53-positive nuclei, normalised",[2]; [11],8% (inactive)
same,"p53-positive nuclei, normalised",[2]; [12],0.396% (inactive)
same,"p53-positive nuclei, normalised",[2]; [13],1.82% (inactive)
same,"p53-positive nuclei, normalised",[2]; [21],23.5% (inactive)
same,"p53-positive nuclei, normalised",[2]; [14],83.5% (active)
same,"p53-positive nuclei, normalised",[2]; [15],4.97%
same,"p53-positive nuclei, normalised",[2]; [16],0.046%
same,"p53-positive nuclei, normalised",[2]; [17],0.551%
same,"p53-positive nuclei, normalised",[2]; [22],10.3%
same,"p53-positive nuclei, normalised",[2]; [18],87.6%
Cc1ccc(NC(=O)c2ccc(CN3CCN(C)CC3)cc2)cc1Nc1nccc(-c2cccnc2)n1,"nuclei count, normalised",[1]; [3],114%
same,"nuclei count, normalised",[1]; [4],85.7%
same,"nuclei count, normalised",[1]; [5],91%
same,"nuclei count, normalised",[1]; [19],99% and 103%
same,"nuclei count, normalised",[1]; [6],87.2%
same,"nuclei count, normalised",[1]; [7],112%
same,"nuclei count, normalised",[1]; [8],84.9%
same,"nuclei count, normalised",[1]; [9],92.2%
same,"nuclei count, normalised",[1]; [20],99.2% and 104%
same,"nuclei count, normalised",[1]; [10],87.9%
same,"p53-positive nuclei, normalised",[2]; [11],0.0518% (inactive)
same,"p53-positive nuclei, normalised",[2]; [12],0.00427% (inactive)
same,"p53-positive nuclei, normalised",[2]; [13],-0.0247% (inactive)
same,"p53-positive nuclei, normalised",[2]; [21],-0.686% (inactive) and -0.212% (inactive)
same,"p53-positive nuclei, normalised",[2]; [14],-0.182% (inactive)
same,"p53-positive nuclei, normalised",[2]; [15],0.0696%
same,"p53-positive nuclei, normalised",[2]; [16],0.334%
same,"p53-positive nuclei, normalised",[2]; [17],0.0437%
same,"p53-positive nuclei, normalised",[2]; [22],-0.375% and -0.356%
same,"p53-positive nuclei, normalised",[2]; [18],-0.0433%
